# Laboratory results: PubChem BioAssay (EPA / NIEHS)
# Records with an inconclusive call do not appear. Activity calls are given as the source filed them. How the source made its calls: active means hit-call score of the fitted dose curve at least 0.9, where 1 is the maximum; inconclusive means response in the unintended direction; inactive means score below 0.9.
# Molecular target: human Esterase Plasma (ES), BCHE (gene 590) (UniProt P06276)
# Experiment: NVS_ENZ_hES: NovaScreen (NVS) Enzymatic Assay for human Esterase Plasma (ES) (AID 2283157)
# In short: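 Screening ran at 25 uM in duplicate, followed by singleton concentration series reaching 50 uM for actives. Human plasma protein, colorimetric detection, 0.25 h exposure, DMSO negative control.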
# human Esterase Plasma (ES), BCHE (gene 590), sequence (P06276 whole entry, looked up): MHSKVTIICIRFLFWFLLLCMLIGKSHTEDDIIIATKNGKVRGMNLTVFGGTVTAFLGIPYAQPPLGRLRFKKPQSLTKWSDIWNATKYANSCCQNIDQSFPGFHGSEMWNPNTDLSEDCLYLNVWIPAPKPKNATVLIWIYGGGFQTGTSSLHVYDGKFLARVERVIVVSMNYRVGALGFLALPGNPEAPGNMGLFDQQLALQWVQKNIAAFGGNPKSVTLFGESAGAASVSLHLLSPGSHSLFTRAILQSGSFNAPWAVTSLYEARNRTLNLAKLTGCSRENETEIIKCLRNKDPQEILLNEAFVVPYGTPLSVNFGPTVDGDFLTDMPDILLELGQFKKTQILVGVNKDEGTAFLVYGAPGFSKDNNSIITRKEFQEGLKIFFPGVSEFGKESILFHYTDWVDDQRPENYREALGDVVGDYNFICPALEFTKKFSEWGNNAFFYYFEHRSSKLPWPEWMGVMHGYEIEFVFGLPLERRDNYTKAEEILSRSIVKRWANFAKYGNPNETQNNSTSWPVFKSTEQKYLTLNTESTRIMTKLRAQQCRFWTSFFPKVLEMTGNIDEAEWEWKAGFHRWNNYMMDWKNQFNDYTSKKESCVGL
Compound,AC50,outcome
CCOP(=S)(OCC)OP(=S)(OCC)OCC,2.56 µM (active),–
N#CCCC(Br)(C#N)CBr (configuration not stated),19.2 µM (active),–
CCOC(=O)CCN(SN(C)C(=O)Oc1cccc2c1OC(C)(C)C2)C(C)C,14 µM (active),–
CCN(CC)C(=O)C(Cl)=C(C)OP(=O)(OC)OC,25 µM (active),–
CCOP(=O)(OCC)OC(=CCl)c1ccc(Cl)cc1Cl,1.22 µM (active),–
Nc1ccc(N)cc1,–,inactive
CCOC(=O)C(SP(=S)(OC)OC)c1ccccc1 (configuration not stated),4.29 µM (active),–
